Sampled rows, rich in hits. Any-hit rate of the full collection: about 3.1%.
Wnt act: Wnt/beta-catenin pathway activators, primary screen, cell-based, plate reader, single point | Wnt/beta-catenin reporter cell assay, activator | activation, % at 9.35 µM | 1.2% of 300,000 active | AID 743398, 2014; in the data active means activation above about 30%, passing the limit was not always enough; inconclusive means no clear call, values can overlap the other calls;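 further: 0% = neutral control wells and 100% = positive control wells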
Rtt109 HAT inh: inhibitors of C. albicans Rtt109/Vps75 HAT, primary screen, biochemical, ThioGlo CoA-SH fluorescence, plate reader. Histone acetyltransferase RTT109 (Candida albicans (strain SC5314 / ATCC MYA-2876)), …. purified Rtt109/Vps75, 4 h. inhibition, % at 34.9 µM. 0.16% of 330,000 active. AID 540336, 2011;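 active means inhibition of at least 50% in every replicate; inconclusive means best replicate reaches 50% inhibition but some replicates fall short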
Target sequence (Q5AAJ8 whole entry, looked up): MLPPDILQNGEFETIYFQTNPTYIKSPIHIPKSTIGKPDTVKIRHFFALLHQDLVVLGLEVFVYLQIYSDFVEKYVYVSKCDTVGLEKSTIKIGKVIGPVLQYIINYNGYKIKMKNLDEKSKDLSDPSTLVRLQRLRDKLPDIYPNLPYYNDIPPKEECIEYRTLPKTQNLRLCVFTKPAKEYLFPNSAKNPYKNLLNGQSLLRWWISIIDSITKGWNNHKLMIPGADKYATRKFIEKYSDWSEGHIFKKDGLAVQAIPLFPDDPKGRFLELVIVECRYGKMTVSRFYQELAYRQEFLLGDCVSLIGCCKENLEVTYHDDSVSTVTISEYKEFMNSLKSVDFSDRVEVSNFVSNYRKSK
MITF act: activators of MITF-driven TRPM1 promoter reporter, primary screen, cell-based, SK-MEL-5, luciferase, single point | AID 588334, 2011 | SK-MEL-5 TRPM1-promoter luciferase, 24 h; % of positive control, neutral wells = 0 | activation, % at 12.5 µM | 0.75% of 300,000 active;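 active means mean activation of at least 80% with every replicate also reaching 80%; inconclusive means mean reaches 80% but some replicate falls short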;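 further: 0% = neutral control wells and 100% = parthenolide positive control wells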
C2C12 statin: suppressors of statin myotoxicity in C2C12 myotubes, primary screen, cell-based, single point, plate reader | C2C12 myotubes + simvastatin, ATP luminescence, 48 h; scaled: DMSO 0, geranylgeraniol control 100 | AID 602340, 2012 | 0.78% of 330,000 active | rescue of ATP level, % at 7.49 µM;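 active means mean ATP rescue above about 67%, or every replicate alone reaching that limit, limit read from the data, passing the limit was not always enough; inconclusive means no clear call, values can overlap the other calls; inactive means mean under the limit and some replicate under it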;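 further: myotubes were challenged with 10 µM simvastatin during compound exposure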
esBAF inh: Bmi1 luciferase reporter increase in mESCs, primary screen, esBAF inhibitor project, mouse ES cells, Bmi1 luciferase knock-in, single point; 24 h; 100% = twice the neutral-well signal; reporter increase, % at 12.5 µM; 2% of 350,000 active; AID 602393, 2012; in the data active means activation above about 40%; inconclusive means no clear call, values can overlap the other calls;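 further: 0% = median of the plate's neutral control wells and 100% = double that signal; a rise in the Bmi1 reporter signal indicates esBAF inhibition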
* marks the source's active call; other numbers are inactive results.

Results for CO[C@H]1CN(C)C(=O)c2ccc(NC(=O)C3CC3)cc2OC[C@@H](C)N(Cc2nccs2)C[C@H]1C ?
C2C12 statin: 13.4; esBAF inh: -10.4

How did COc1ccccc1C(=O)C1CCCN(C(=O)c2ccccc2C(C)=O)C1 (stereo not given) do in these assays?
Wnt act: 11.0; Rtt109 HAT inh: 6.4; MITF act: 55.4; C2C12 statin: 8.3; esBAF inh: 49.6*

What do the screens show for `C[C@H](CO)N1C[C@H](C)[C@H](CN(C)CC2CCCC2)Oc2ncc(C#Cc3ccccn3)cc2C1=O`?
C2C12 statin: 8.6; esBAF inh: -10.0

What do the screens show for `Clc1ccc(-n2nnc(-c3cccnc3Cl)n2)cn1`?
Wnt act: 40.9*; Rtt109 HAT inh: 10.1; MITF act: 126.1*; C2C12 statin: 4.3; esBAF inh: 52.2*

How did COc1ccc(-c2cc3ccc(F)cc3cn2)cc1 do in these assays?
Wnt act: inconclusive; Rtt109 HAT inh: -5.7; MITF act: 54.6; C2C12 statin: 4.8; esBAF inh: -5.9

What do the screens show for `O=C(Nc1nnc([C@@H]2C[C@H](O)[C@@H](CO)O2)s1)Nc1ccccc1F`?
Wnt act: 39.1*; C2C12 statin: -0.4; esBAF inh: 6.0

What do the screens show for `CCc1ccc(NC(=O)C(=O)c2ccccc2NC(C)=O)cc1`?
Wnt act: 42.5*; Rtt109 HAT inh: 15.0; C2C12 statin: -7.4; esBAF inh: 26.6

What do the screens show for `O=C(N/N=C/C(Br)=C/c1ccccc1)c1ccccc1F`?
Wnt act: 18.6; Rtt109 HAT inh: 22.8; MITF act: 70.4; C2C12 statin: -83.3; esBAF inh: 51.2*

Results for Cc1nc(NC(=S)NC(=O)c2ccccc2)sc1C ?
Wnt act: 0.6; Rtt109 HAT inh: -4.0; MITF act: 56.7; C2C12 statin: -28.1; esBAF inh: 44.8*

What do the screens show for `C[C@@H]1CN([C@H](C)CO)C(=O)c2cc(-c3ccccc3)cnc2O[C@@H]1CN(C)Cc1cccnc1`?
C2C12 statin: 16.7; esBAF inh: -4.8

Results for N#CC(c1ccc(Cl)cc1)c1ccc(Cl)nn1 (stereo not given) ?
Rtt109 HAT inh: -1.6; MITF act: -6.8; C2C12 statin: 106.0*; esBAF inh: -1.6

Results for CC(=O)Nc1ccc2c(c1)C(=O)N(C)[C@@H]1CC[C@@H](CC(=O)NCCCN3CCOCC3)O[C@H]1CO2 ?
C2C12 statin: 7.2; esBAF inh: -2.3

What do the screens show for `O=C(NCCc1ccc(Cl)cc1)c1ccc2c(c1)OCO2`?
Wnt act: 37.2*; Rtt109 HAT inh: -5.0; MITF act: 46.0

How did CC=Cc1ccc2n(c1=O)C[C@@H]1[C@@H](CO)[C@H](C(=O)OC)N(C(C)=O)[C@H]21 (mixture of isomers) do in these assays?
C2C12 statin: 0.0; esBAF inh: -2.4

How did CCOc1ccccc1NC(=O)Nc1cccc(NC(C)=O)c1 do in these assays?
Wnt act: -3.3; Rtt109 HAT inh: 3.2; MITF act: 23.2; C2C12 statin: 10.1; esBAF inh: 5.9

Results for Nc1nnc(-c2ccccc2)c(-c2ccccc2)n1 ?
Wnt act: -1.6; Rtt109 HAT inh: -7.0; MITF act: -3.0; C2C12 statin: 121.0*; esBAF inh: -1.1

Results for CCOC(=O)Cc1nnc(NC(=O)COc2ccc(OC)cc2)s1 ?
Wnt act: -3.8; Rtt109 HAT inh: 1.8; MITF act: -1.4; C2C12 statin: 129.6*; esBAF inh: -1.7

How did CO[C@@H](C(=O)N(C)C[C@@H]1OCc2ccccc2-c2c(n(C)c3ccccc23)C(=O)N([C@@H](C)CO)C[C@@H]1C)c1ccccc1 do in these assays?
C2C12 statin: 22.1; esBAF inh: -0.1

What do the screens show for `c1ccc(Cc2cc(-c3ccccc3)on2)cc1`?
Rtt109 HAT inh: -2.7; C2C12 statin: 5.4; esBAF inh: 66.3*

How did CCOC(=O)CSC1=C(C#N)C(C)C2=C(CCCC2=O)N1 (stereo not given) do in these assays?
Rtt109 HAT inh: 1.8; C2C12 statin: -10.0; esBAF inh: 62.3*

What do the screens show for `COc1ccc(/C=C/c2ccc3ccccc3[n+]2C)cc1OC`?
MITF act: 19.6; C2C12 statin: -15.5; esBAF inh: 55.0*

Results for Cc1cc(NC(=O)COc2ccccc2C)no1 ?
Wnt act: 11.8; Rtt109 HAT inh: 2.1; MITF act: 94.8*

Results for Nc1ccc(Nc2nc(-c3cc4ccccc4oc3=O)cs2)cc1 ?
Wnt act: 2.9; Rtt109 HAT inh: -4.7; MITF act: 11.6; C2C12 statin: 22.3; esBAF inh: 81.0*

Results for O=C(C[C@H]1CC[C@@H]2[C@H](COC[C@@H](O)CN2C(=O)Nc2ccc(Cl)c(Cl)c2)O1)NCc1ccc(Cl)cc1 ?
C2C12 statin: 3.0; esBAF inh: 5.2

How did COc1ccc(S(=O)(=O)N(C)C[C@H]2OCc3ccccc3-c3ccccc3C(=O)N([C@H](C)CO)C[C@@H]2C)cc1 do in these assays?
C2C12 statin: 5.3; esBAF inh: -6.9

What do the screens show for `COCC(=O)N(C)C[C@@H]1Oc2ncc(-c3cccc(OC)c3)cc2C(=O)N([C@H](C)CO)C[C@H]1C`?
C2C12 statin: 15.5; esBAF inh: -1.6

How did C[C@H](CO)N1C[C@H](C)[C@H](CN(C)C(=O)Nc2ccc(F)cc2)Oc2c(NC(=O)c3nc4ccccc4s3)cccc2C1=O do in these assays?
esBAF inh: 1.2

How did O=C(Nc1cc2c(cc1C(=O)O)OCCCO2)c1ccc(C(F)(F)F)cc1 do in these assays?
Wnt act: 19.6; Rtt109 HAT inh: -5.1; MITF act: 30.6; C2C12 statin: -102.3; esBAF inh: 55.2*

Results for COc1cccc(-c2ccc3n(c2=O)C[C@@H]2[C@@H](CO)[C@H](C(=O)NCCN4CCCCC4)N(C)[C@H]32)c1 ?
C2C12 statin: -21.3; esBAF inh: 1.2

Results for O=C(Nc1cccc(Cl)c1)c1ccncc1 ?
Wnt act: 0.0; Rtt109 HAT inh: -18.0; MITF act: 1.7; C2C12 statin: -1.7; esBAF inh: 3.3

How did COc1ccc2c(c1)oc(=O)c1cc(OC)ccc12 do in these assays?
Wnt act: 5.7; Rtt109 HAT inh: -12.8; MITF act: 91.7*; C2C12 statin: 4.7; esBAF inh: 78.9*

How did COc1ccccc1Nc1ncc(-c2cccs2)s1 do in these assays?
Rtt109 HAT inh: 1.2; MITF act: 72.2; C2C12 statin: -14.2; esBAF inh: 53.7*

How did COc1ccc(NC(=O)CCC(=O)Nc2ccc3nc(N4CCOCC4)cc(C)c3c2)c(OC)c1 do in these assays?
Wnt act: 3.2; Rtt109 HAT inh: 0.8; MITF act: 60.5; C2C12 statin: -52.0; esBAF inh: 42.1*

Results for O=C1c2ccccc2C(=O)N1CCOc1cccc(Br)c1 ?
Wnt act: 13.7; Rtt109 HAT inh: -1.4; MITF act: 18.6; C2C12 statin: -6.6; esBAF inh: 41.4*

Screening results as filed in PubChem BioAssay.
